PubChem BioAssay (NCATS)
Records with an inconclusive call do not appear. Activity calls are given as the source filed them. Unless noted, the call rests on the fitted dose curve.

Experiments:
[1] = qHTS for Inhibitors of the Functional Ribonucleoprotein Complex (vRNP) of Lassa (LASV) Arenavirus: LASV Primary Screen - GLuc reporter signal (AID 1347082; calls by dose curve; tested in HEK293 reporter line; further: nearly all actives have a fitted effect of over 60% in size); conditions: LASV minigenome vRNP, Gaussia luciferase reporter; series mostly up to 57.5 µM
[2] = qHTS for Inhibitors of the Functional Ribonucleoprotein Complex (vRNP) of Lassa (LASV) Arenavirus: Viability assay - alamar blue signal for LASV Primary Screen (AID 1347083; calls by dose curve; tested in HEK293 reporter line; further: nearly all actives have a fitted effect of over 80% in size); conditions: cell viability, alamar blue fluorescence (LASV minigenome counter-screen); series mostly up to 57.5 µM
[3] = qHTS for Inhibitors of the Functional Ribonucleoprotein Complex (vRNP) of Lymphocytic Choriomeningitis Arenaviruses (LCMV): Viability assay - alamar blue signal for LCMV Primary Screen (AID 1347085; calls by dose curve; tested in HEK293 reporter line; further: nearly all actives have a fitted effect of over 80% in size); conditions: alamar blue viability counter-screen, LCMV vRNP screen cells; series mostly up to 57.5 µM
[4] = target: Nucleoprotein (Lymphocytic choriomeningitis virus (strain Armstrong)) (UniProt P09992); assay: qHTS for Inhibitors of the Functional Ribonucleoprotein Complex (vRNP) of Lymphocytic Choriomeningitis Arenaviruses (LCMV): LCMV Primary Screen - GLuc reporter signal (AID 1347086); conditions: LCMV minigenome vRNP cell assay, Gaussia luciferase reporter; series mostly up to 57.5 µM; further: nearly all actives have a fitted effect of over 70% in size

Measured: Potency

Chain of Nucleoprotein (Lymphocytic choriomeningitis virus (strain Armstrong)) (P09992 whole entry, looked up): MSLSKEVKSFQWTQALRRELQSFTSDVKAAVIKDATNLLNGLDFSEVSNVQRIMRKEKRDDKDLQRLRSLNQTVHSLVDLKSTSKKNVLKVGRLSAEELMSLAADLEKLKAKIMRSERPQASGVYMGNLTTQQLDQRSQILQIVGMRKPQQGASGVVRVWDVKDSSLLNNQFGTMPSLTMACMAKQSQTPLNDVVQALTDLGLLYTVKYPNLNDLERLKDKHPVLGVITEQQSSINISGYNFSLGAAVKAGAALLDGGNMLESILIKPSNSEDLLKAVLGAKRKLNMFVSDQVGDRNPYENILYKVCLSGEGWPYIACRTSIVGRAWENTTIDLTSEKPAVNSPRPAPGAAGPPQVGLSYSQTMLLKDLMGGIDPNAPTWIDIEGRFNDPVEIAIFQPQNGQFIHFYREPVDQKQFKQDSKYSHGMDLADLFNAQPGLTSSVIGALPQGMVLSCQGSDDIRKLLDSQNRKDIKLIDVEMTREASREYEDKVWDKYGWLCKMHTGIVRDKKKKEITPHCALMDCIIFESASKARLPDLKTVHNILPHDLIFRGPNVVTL

C1CCN2C[C@@H]3C[C@@H](CN4CCCC[C@@H]34)[C@H]2C1
inactive: all assays above

O=C(c1ccc(F)cc1)C1CCN(CCn2c(=O)[nH]c3ccccc3c2=O)CC1
inactive: all assays above

Cc1cccc(N(C)C(=S)Oc2ccc3c(c2)CCC3)c1
inactive: all assays above

OC[C@H]1O[C@@H](O[C@@H]2[C@@H](CO)O[C@](O)(CO)[C@H]2O)[C@H](O)[C@@H](O)[C@H]1O
inactive: all assays above

CCOC(=O)[C@H](CCc1ccccc1)N[C@H]1CCc2ccccc2N(CC(=O)O)C1=O
inactive: all assays above

CN1CCN(c2cc3c(nn2)Oc2ccccc2N3C)CC1
inactive: all assays above

CN(Cc1cc(Br)cc(Br)c1N)C1CCCCC1
inactive: all assays above

CN1CCCN=C1/C=C/c1cccs1
inactive: all assays above

CCN(CC)CCN
inactive: all assays above

CCN(CC)CCOC(=O)C1(c2ccccc2)CCCC1
inactive: all assays above

CN1[C@@H]2CC[C@H]1CC(NC(=O)n1c(=O)[nH]c3ccccc31)C2 (some centres undefined)
inactive: all assays above

CN1C(=O)CC(c2ccccc2)C1=O (centres undefined)
inactive: all assays above

CC1CC(=O)NN=C1c1ccc(NCC(C)(C)NCC(O)COc2cc(Cl)ccc2C#N)cc1 (centres undefined)
inactive: all assays above

CCCCC/C=C\C/C=C\CCCCCCCC(=O)NC(C)c1ccccc1 (centres undefined)
inactive: all assays above

Cc1cc(CC(=O)O)n(C)c1C(=O)c1ccc(Cl)cc1
inactive: all assays above

COc1nc(C)nc(Cl)c1NC1=NCCN1
inactive: all assays above

N[C@@H](CSCCCO)C(=O)O
inactive: all assays above

Nc1c(NC/C=C\COc2cc(CN3CCCCC3)ccn2)c(=O)c1=O
inactive: all assays above

COc1ccc2c(c1)C(=O)N(CCc1ccc(S(=O)(=O)NC(=O)NC3CCCCC3)cc1)C(=O)C2(C)C
inactive: all assays above

CC(C)(C)c1ccc(C(=O)CCCN2CCC(OC(c3ccccc3)c3ccccc3)CC2)cc1
inactive: all assays above

O=C(CCCN1CCN(c2ccccn2)CC1)c1ccc(F)cc1
inactive: all assays above

C#C[C@]1(O)CC[C@H]2[C@@H]3CCc4cc(OC)ccc4[C@H]3CC[C@@]21C
inactive: all assays above

O=S1(=O)c2cccc3cccc(c23)N1CCCN1CCN(c2ccc(F)cc2)CC1
inactive: all assays above

CCCn1cnc2c1c(=O)n(CCCCC(C)=O)c(=O)n2C
inactive: all assays above

C1CCC(C(CC2CCCCN2)C2CCCCC2)CC1 (centres undefined)
inactive: all assays above

COc1cccc(N(C)C(=S)Oc2ccc3c(c2)CCCC3)n1
inactive: all assays above

O=c1[nH]c(=O)c2ccccc2o1
inactive: all assays above

COc1ccc(CN(CCN(C)C)c2ncccn2)cc1
inactive: all assays above

CCOC(=O)OC(C)OC(=O)[C@@H]1N2C(=O)[C@@H](NC(=O)[C@H](N)c3ccccc3)[C@H]2SC1(C)C (some centres undefined)
inactive: all assays above

Nc1nc2ncc(CNc3ccc(C(=O)N[C@@H](CCC(=O)O)C(=O)O)cc3)nc2c(=O)[nH]1
inactive: all assays above

COc1ccc2c(c1)c(CC(=O)O)c(C)n2C(=O)c1ccc(Cl)cc1
inactive: all assays above

CCCCCCCCCCCC[N+](C)(C)CCOc1ccccc1
inactive: all assays above

Cc1ccc(O)cc1
inactive: all assays above

O=C(c1ccc(F)cc1)C1CCN(CCn2c(=S)[nH]c3ccccc3c2=O)CC1
inactive: all assays above

O=C(CCCN1CC=C(n2c(=O)[nH]c3ccccc32)CC1)c1ccc(F)cc1
inactive: all assays above

O=c1oc2c(O)c(O)cc3c(=O)oc4c(O)c(O)cc1c4c23
inactive: all assays above

CC(=O)N[C@H]1[C@H]([C@H](O)[C@H](O)CO)OC(C(=O)O)=C[C@@H]1N=C(N)N
inactive: all assays above

CC(Cc1cccc(C(F)(F)F)c1)NCCOC(=O)c1ccccc1 (centres undefined)
inactive: all assays above

O=C(OCC(O)CO)c1ccccc1Nc1ccnc2c(C(F)(F)F)cccc12 (centres undefined)
inactive: all assays above

CC(C)(C)C(=O)OCOC(=O)[C@@H]1N2C(=O)[C@@H](NC(=O)[C@H](N)c3ccccc3)[C@H]2SC1(C)C
inactive: all assays above

CC(=O)N(CC(O)CN(C(C)=O)c1c(I)c(C(=O)NCC(O)CO)c(I)c(C(=O)NCC(O)CO)c1I)c1c(I)c(C(=O)NCC(O)CO)c(I)c(C(=O)NCC(O)CO)c1I (centres undefined)
inactive: all assays above

O=C(NCCc1c[nH]c2ccccc12)c1cccnc1
inactive: all assays above

C/C=C(/C(=C/C)c1ccc(O)cc1)c1ccc(O)cc1
inactive: all assays above

CC(C)(C)NCC(O)COc1cccc2c1CCC(=O)N2 (centres undefined)
inactive: all assays above

C[C@]12CCC(=O)C=C1C=C[C@@H]1[C@@H]2CC[C@@]2(C)[C@H]1CC[C@@]21CCC(=O)O1
inactive: all assays above

Cc1ccc(C(C)OC(=O)C2(C)CCC(C(=O)O)C2(C)C)cc1 (centres undefined)
inactive: all assays above
